According to PubChem BioAssay (NCI):
This is part of a sample that, as a whole, favours compounds with a hit. Of some 83,000 tested, about 20% had one in any assay.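 Plates (96-well) were seeded with cells, treated with compound at one concentration, and incubated for 48 hours before percent growth was determined.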 Unmarked numbers belong to inactive results. The source made the active and inactive calls. How the source made its calls: active means growth percent below 10; inactive means the rest.

Each molecule was assayed on MDA-MB-468 breast (assay: NCI-60 one-dose screen, 48 h (100 = growth as untreated, 0 = no growth, -100 = all killed)). Conditions: 10 µM unless noted.

| Structure (SMILES) | growth |
| --- | --- |
| C[C@]12CC[C@H]3[C@@H](CC4SC(N)=NC45C/C(=N/NC(N)=O)CC[C@]35C)[C@@H]1CCC2=O (stereo not given in full) | -46.2% (active) |
| Nc1cccc(CC(=O)Nc2ccc(S(=O)(=O)F)cc2)c1 | 90.2% |
| Cc1cc[c-]cc1.Fc1c[c-]c(-c2ccccn2)c(F)c1.[Pt+2].c1ccc([PH+](c2ccccc2)c2ccccn2)cc1 | 51% |
| O=C1NC(=O)C(=Cc2ccc(OCCCCC3CCCCC3)c(Cl)c2)C(=O)N1 | 101% |
| CN(C)P1(N(C)C)=NP(N(C)C)(N(C)C)=NP(N(C)C)(N(C)C)=N1 | 106% |
| CC[C@H](C)[C@H](NC(=O)[C@H]1CCCCN1C)C(=O)N(C)[C@H](C[C@@H](OC(C)=O)c1nc(C(=O)N[C@@H](Cc2ccccc2)C[C@H](C)C(=O)O)cs1)C(C)C | -6.41% (active) |
| CCCCCCCCOC(=O)CCN1CC1 | 100% |
| O=C(CCc1ccco1)NC1CCN(CC2(c3ccc(Cl)cc3)CCC2)CC1 | -11.5% (active) |
| CC12CCC3C(CC=C4CC(O)CCC43C)C1C/C(=C\N1CCOCC1)C2=O (stereo not given) | 106% |
| CC(=O)Nc1ccc(NC(=O)c2ccc([As](O)O)cc2)cc1 | 92.5% |
| O=C(CC1(O)C(=O)N(Cc2ccccc2)c2ccc(F)cc21)c1ccc(C(=O)NCC2CCC3(CC2)OOC2(CCCCC2)OO3)cc1 (stereo not given) | -41.8% (active) |
| CN1CCN(c2ccc([N+](=O)[O-])c3no[n+]([O-])c23)CC1 | -70.3% (active) |
| CC/C(=C/c1ccc(OC)cc1OC)[N+](=O)[O-] | -6.94% (active) |
| CCCCCCCCCCCCOc1ccc(C(=O)Oc2ccc(CSP3(=O)OCC4OC(n5cnc6c(N)ncnc65)C(F)C4OP(=O)(O)OCC4OC(n5ccc(=O)[nH]c5=O)C(F)C4O3)cc2)cc1 (stereo not given) | 108% |
| COc1cc2ncnc(Nc3ccc(F)c(Cl)c3)c2cc1OCC(=O)N1CCN(C)CC1 | -32.4% (active) |
| Oc1ccccc1OB(Oc1ccccc1O)N(CCCl)CCCl | 84% |
| COc1ccc2c(c1)c(-c1nc(-c3cn(C)c4ncccc34)cs1)cn2CCN1CCOCC1 | 45.8% |
| COc1cc(/C=C/[N+](=O)[O-])cc(Br)c1OC | -34.7% (active) |

| Structure (SMILES) | growth |
| --- | --- |
| CCCCCCCCCCCCCCCCCC1OC[C@@H](COC(=O)O[C@@H](C(=O)O[C@H]2C[C@@]3(O)[C@@H](OC(=O)c4ccccc4)[C@@H]4[C@]5(OC(C)=O)CO[C@@H]5C[C@H](O)[C@@]4(C)C(=O)[C@H](OC(C)=O)C(=C2C)C3(C)C)[C@@H](NC(=O)c2ccccc2)c2ccccc2)O1 (stereo not given in full) | 21% |
| O=C(CBr)OCCOC(=O)CBr | 32.8% |
| CC[C@H](C)[C@H](NC(=O)[C@H]1CCCCN1C)C(=O)N(C)[C@H](CCc1nc(C(=O)N[C@@H](Cc2ccccc2)C[C@H](C)C(=O)O)cs1)C(C)C | 36.1% |
| CCC[CH2][Sn]1([CH2]CCC)[O]C(=O)c2cccc([N+](=O)[O-])c2C(=O)[O]1 | -79.4% (active) |
| CCN1C(=O)CC(=O)N(CC)C1=S | 93.1% |
| Clc1cccc(N2COOC3(OOC2)C2CC4CC(C2)CC3C4)c1 | 77.7% |
| O=C1CC2(CC3(Cl)C(Cl)=C(Cl)C2(Cl)C3(Cl)Cl)C(=O)O1 (stereo not given) | 105% |
| CC[C@]12C=CCN3CC[C@]4(C(=C(C(=O)OC)C1)Nc1cc(OC)c(OC(C)=O)cc14)[C@@H]32 | 50.3% |
| O=C1CCCCC1CN1CCCCC1 (stereo not given) | 112% |
| NC(N)=N/N=C\c1c[nH]c2ccc(Br)cc12 | -6.01% (active) |
| c1cnc2c(c1)ccc1ncccc12 | 109% |
| COC(=O)C12C3C4C1C1C2C3C41NC(=O)c1csc([C@@H](C[C@H](C(C)C)N(C)C(=O)[C@@H](NC(=O)[C@H]2CCCCN2C)C2CC2)OC(C)=O)n1 (stereo not given in full) | 29.6% |
| O=C(N/N=C/c1ccc(N(CCCl)CCCl)cc1)c1cccc2ccccc12 | 56.2% |
| C#Cc1cccc(Nc2nc(Cl)nc3cc(NC(=O)CF)ccc23)c1 | 61.5% |
| CC12CCC(O)CC1=CCC1C2CCC2(C)C(O)CCC12 (stereo not given) | 99.4% |
| FC(F)=C(F)c1ccccc1 | 105% |
| CC(=O)OC1CCC2(C)C(=CCC3C4CC(CN5CC5)C(=O)C4(C)CCC32)C1 (stereo not given) | 1.98% (active) |
